This is an account of results in PubChem BioAssay.

Test [1] in a line: inhibitors of TNFa-induced NFkB p65 translocation, primary screen, imaging, HUVEC, MLSMR starter and 10KST1 sets (AID 438;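 active = inhibition above 20% together with a positive visual image hit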;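 note: compound added about 3h40 before a 20 min TNFalpha stimulation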;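 for inhibition: signal is the nuclear over cytoplasmic p65 intensity ratio per well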). The conditions noted are these: HUVEC TNFa-induced p65 nuclear translocation; cell count: measured here: nuclei count (cytotoxicity indicator), at 2.08 µM; inhibition: at 2 µM, stronger effect = higher value, 0% TNFa-plus-vehicle, 100% no-TNFa wells.
Test [2] is described as follows: reduction of polyQ htt aggregates in cells – imaging, exon1htt(103Q)mCFP cells, high-content imaging, primary screen (AID 483;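 active = visual image review flags a hit and inhibition of aggregation exceeds 20%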;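 note: compound exposure lasted 3 days before fixation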;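 for nuclei count: percent of the per-plate median nuclei count of sample wells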). Conditions: exon1htt(103Q)mCFP cell line, aggregate imaging, at 2 µM; inhibition of aggregation: stronger effect = higher value; nuclei count: measured here: cell count, toxicity.
Test [3] can be described thus: endothelial E-selectin expression blockers – imaging, HUVEC, immunofluorescence, MLSMR starter and 10KST1 sets, primary screen (AID 487;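 active = visually confirmed hit in the image check and inhibition above 20%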;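 for inhibition: signal is fraction of cell area covered by stained E-selectin grains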;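 for nuclei count: 100% = median nuclei count of all wells on the same plate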). The conditions noted are these: HUVEC TNFalpha-induced E-selectin immunofluorescence imaging, at 2 µM; inhibition: stronger effect = higher value; nuclei count: measured here: cell number, toxicity.
In test [4] the target is Voltage-gated potassium channel subunit beta-2 (Rattus norvegicus) (UniProt P62483). Put plainly: inhibitors of rat Kvbeta2 reductase activity – biochemical, NADPH fluorescence, primary screen (AID 622;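 active = fluorescence slope higher than the sample average by over 3 SD, cut at about -0.22 in these data, passing the limit was not always enough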;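 note: slope of raw intensity against log time taken from 70 to 1610 s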). Conditions: recombinant KvBeta, 4-cyanobenzaldehyde reduction, at 10 µM, stronger effect = higher value.
For test [5] the target is unchanged. Put plainly: enhancers of rat Kvbeta2 NADPH turnover – biochemical, NADPH fluorescence, primary screen (AID 623;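 active = NADPH fluorescence slope more negative than the mean of all samples by about 3 SD, 99.7% confidence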;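 note: fluorescence intensity change per second fitted from 20 to 320 s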). Conditions: Recombinant KvBeta, NADPH fluorescence decrease slope, 10 min; at 10 µM; stronger effect = lower value.
The target of test [6] is Alpha-2C adrenergic receptor (Homo sapiens) (UniProt P18825). Put plainly: compounds altering alpha2C-coupled GIRK flux – cell-based, HEK293 alpha2C/GIRK1/2, thallium flux, primary screen (AID 624).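 Note: slope of fluorescence ratio to pre-addition baseline per second over 15 to 24 s.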 Conditions: thallium flux BTC fluorescence, at 10 µM, actives lie on both sides.
The nature of test [7]: blockers of RIG-like receptor reporter activation – cell-based, Sendai virus stimulus, luciferase, 10K MLSCN set, TLR/RLR signaling modifier project, primary screen (AID 602276;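 active = inhibition at or above 50% at 10 µM; inactive = inhibition below 50%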;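 note: firefly luciferase from ISG56 promoter only with Renilla not read in this screen; 0% = Sendai virus plus DMSO and 100% = medium plus DMSO without virus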). The conditions noted are these: HEK293 RL24 IRF3 luciferase reporter, at 10 µM, stronger effect = higher value. (In a reporter assay the amount or activity of a reporter protein is the signal.)
Test [8] can be described thus: TLR3 IRF3 reporter activation blockers – cell-based, poly I:C stimulus, luciferase, 10K MLSCN set, primary screen (AID 602277;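 active = inhibition of the reporter signal at or above 50%; inactive = inhibition below 50%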). The conditions noted are these: HEK293-TLR3 RL24 IRF3 luciferase reporter, at 10 µM, stronger effect = higher value.

Broadly, the inhibition is the relative decrease from the control value, in per cent.

Active and inactive are the calls of the source.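 Rule for the calls, unless noted: active = fluorescence slope after compound addition differing from the mean of all screened samples at 99.7% confidence, in either direction; inactive = the rest.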

Sequence of Alpha-2C adrenergic receptor (Homo sapiens) (P18825 whole entry, looked up): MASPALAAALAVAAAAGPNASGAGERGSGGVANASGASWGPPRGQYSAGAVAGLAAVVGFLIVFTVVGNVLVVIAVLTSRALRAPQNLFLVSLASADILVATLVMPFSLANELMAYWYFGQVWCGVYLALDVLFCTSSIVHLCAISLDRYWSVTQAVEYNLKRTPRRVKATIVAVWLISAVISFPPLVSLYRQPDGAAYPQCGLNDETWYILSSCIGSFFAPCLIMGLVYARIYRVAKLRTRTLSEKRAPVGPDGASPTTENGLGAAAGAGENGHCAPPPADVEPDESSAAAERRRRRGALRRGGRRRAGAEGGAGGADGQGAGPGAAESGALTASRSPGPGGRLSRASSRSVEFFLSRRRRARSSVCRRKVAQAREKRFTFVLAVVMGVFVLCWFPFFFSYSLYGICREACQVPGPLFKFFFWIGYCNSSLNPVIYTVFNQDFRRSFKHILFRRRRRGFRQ
Sequence of Voltage-gated potassium channel subunit beta-2 (Rattus norvegicus) (P62483 whole entry, looked up): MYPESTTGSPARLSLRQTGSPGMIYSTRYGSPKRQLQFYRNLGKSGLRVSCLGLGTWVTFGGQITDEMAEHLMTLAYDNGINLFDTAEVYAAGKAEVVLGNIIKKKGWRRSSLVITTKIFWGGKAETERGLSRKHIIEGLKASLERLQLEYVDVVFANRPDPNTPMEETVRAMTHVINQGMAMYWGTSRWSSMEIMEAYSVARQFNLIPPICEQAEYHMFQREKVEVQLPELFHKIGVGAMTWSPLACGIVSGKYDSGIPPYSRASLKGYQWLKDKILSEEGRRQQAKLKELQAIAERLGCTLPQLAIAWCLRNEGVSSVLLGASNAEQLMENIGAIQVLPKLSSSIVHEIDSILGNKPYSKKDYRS

Consider `Cc1ccc(-n2ncc3c(=O)[nH]c(SCC(=O)N4CCN(c5ccccc5)CC4)nc32)cc1`, for which the cell count in test [1] was 229. In addition, the inhibition in test [1] was -8.5% (inactive); in test [3] it was -22.6% (inactive); in test [7] it was 9.1% (inactive); in test [8], 23.7% (inactive). Also, the inhibition of aggregation in test [2] is 12.5% (inactive). Also, the nuclei count in test [2] was determined as 93.6%; in test [3], 118%. In addition, the fluorescence slope in test [4] was -0.358 (inactive). In test [5], the NADPH fluorescence slope was -1.3e-05 (inactive). In addition, in test [6], the slope is 0.00346 (inactive).
Consider `Cc1ccc(-c2nnc(N(C)C(=O)c3ccccn3)s2)cn1`, for which the cell count in test [1] was found to be 500. Besides, the inhibition in test [1] was 6.8% (inactive); in test [3], -60.4% (inactive); in test [7], -13% (inactive); in test [8], -49% (inactive). In addition, the inhibition of aggregation in test [2] is -1.4% (inactive). The values for the nuclei count in test [2] and in test [3] were 105% and 97.9%, respectively. Moreover, in test [4], the fluorescence slope was -0.495 (inactive). Moreover, in test [5], the NADPH fluorescence slope is -4.7e-05 (inactive). In addition, the slope in test [6] is 0.00529 (inactive).
Take `C=CCn1c(N)c(C(=O)NCCC2=CCCCC2)sc1=S`: the cell count in test [1] came out at 450. The inhibition in test [1] was 6.6% (inactive); in test [3], 4% (inactive); in test [7], 0.338% (inactive); in test [8], -64.6% (inactive). In test [2], the inhibition of aggregation is -12.8% (inactive). In addition, the figures for the nuclei count in test [2] and in test [3] were 104% and 116%, respectively. In addition, the fluorescence slope in test [4] was -0.626 (inactive). Further, the NADPH fluorescence slope in test [5] is -1.2e-05 (inactive). Also, the slope in test [6] is 0.00668 (inactive).
Take `CN1CCc2c(sc3c2c(=O)n(-c2ccccc2)c2nnc(SCc4ccc(F)cc4)n32)C1`: the cell count in test [1] was 375. The inhibition in test [1] was 2.1% (inactive); in test [3], -45% (inactive); in test [7], 4.98% (inactive); in test [8], -12.6% (inactive). In test [2], the inhibition of aggregation is 9.2% (inactive). Further, the nuclei count was determined as 73.7% in test [2] and 210% in test [3]. The fluorescence slope in test [4] was -0.608 (inactive). Besides, in test [5], the NADPH fluorescence slope is -5.9e-06 (inactive). In test [6], the slope was 0.00622 (inactive).
For `O=C(CSc1nnnn1-c1ccccc1)c1cc2ccccc2oc1=O`, the cell count in test [1] turned out to be 788. Further, the inhibition in test [1] is -8.3% (inactive); in test [3], -39.8% (inactive); in test [7], 1.78% (inactive); in test [8], -14.1% (inactive). For the same compound, the inhibition of aggregation in test [2] was -9.6% (inactive). For the same compound, the nuclei count in test [2] came out at 124%; in test [3] it was 117%. Also, the fluorescence slope in test [4] was -0.647 (inactive). In addition, the NADPH fluorescence slope in test [5] is -1.4e-05 (inactive). Moreover, in test [6], the slope is 0.00672 (inactive).
For the compound `Cc1ccccc1-n1nnc2c(=O)oc3ccccc3c21`, the cell count in test [1] was 345. Besides, the inhibition in test [1] was -1.6% (inactive); in test [3], -83% (inactive); in test [7], 12.8% (inactive); in test [8] it was 26.7% (inactive). In addition, in test [2], the inhibition of aggregation was 20.9% (inactive). For the same compound, the nuclei count in test [2] worked out at 98.5%; in test [3], 96.8%. For the same compound, the fluorescence slope in test [4] was -0.347 (inactive). In addition, the NADPH fluorescence slope in test [5] was -3.7e-05 (inactive). Also, in test [6], the slope was 0.00409 (inactive).
As for `COc1cc(C)c(-c2cc(C(=O)O)c(C)o2)cc1C(C)C`, in test [1], the cell count was 451. The inhibition is -7.7% (inactive) in test [1], -99% (inactive) in test [3], 12.3% (inactive) in test [7] and 17.2% (inactive) in test [8]. Moreover, the inhibition of aggregation in test [2] was -1.5% (inactive). Moreover, the nuclei count in test [2] is 95.9%; in test [3], 130%. Besides, the fluorescence slope in test [4] was -0.416 (inactive). For the same compound, the NADPH fluorescence slope in test [5] was 6.3e-06 (inactive). Besides, the slope in test [6] is 0.00528 (inactive).
In the case of `O=C1CC(N2CCOCC2)C(=O)N1c1ccccc1Cl` (centres undefined), the cell count in test [1] was found to be 386. For the same compound, the inhibition in test [1] is -0.6% (inactive); in test [3], -25.3% (inactive); in test [7], 9.93% (inactive); in test [8], 18% (inactive). In addition, in test [2], the inhibition of aggregation was 13.9% (inactive). Besides, the values for the nuclei count in test [2] and in test [3] were 96.9% and 128%, respectively. Further, the fluorescence slope in test [4] was -0.338 (inactive). The NADPH fluorescence slope in test [5] was 1.7e-05 (inactive). The slope in test [6] is 0.00688 (inactive).
In the case of `c1ccc(N2CCN(Cc3cn4cccnc4n3)CC2)cc1`, the cell count in test [1] amounted to 683. The inhibition in test [1] is -18.4% (inactive); in test [3], -36.1% (inactive); in test [7], 8.99% (inactive); in test [8], 18.5% (inactive). Further, the inhibition of aggregation in test [2] is -18.4% (inactive). Also, the nuclei count in test [2] was determined as 107%; in test [3] it was 101%. Further, in test [4], the fluorescence slope is -0.494 (inactive). Also, the NADPH fluorescence slope in test [5] was -4e-06 (inactive). Besides, in test [6], the slope is 0.00602 (inactive).
With `CCOc1ccc(N(CC(=O)OC)S(=O)(=O)c2ccc(OC)c(OC)c2)cc1`, in test [1], the cell count amounted to 444. For the same compound, the inhibition is 6.3% (inactive) in test [1], 9.4% (inactive) in test [3], -8.61% (inactive) in test [7] and 15.5% (inactive) in test [8]. Further, the inhibition of aggregation in test [2] was -1.6% (inactive). Besides, the nuclei count in test [2] was found to be 104%; in test [3], 101%. In test [4], the fluorescence slope was -0.455 (inactive). For the same compound, the NADPH fluorescence slope in test [5] was 6.6e-05 (inactive). Also, the slope in test [6] was 0.00363 (inactive).
For `CSC1=NCCN1C(=O)c1ccc(S(=O)(=O)N2CCCC2)cc1`, the cell count in test [1] worked out at 611. Besides, the inhibition in test [1] is 0.8% (inactive); in test [3] it was -7.2% (inactive); in test [7], 11.2% (inactive); in test [8], 33.2% (inactive). In test [2], the inhibition of aggregation is 9.6% (inactive). Besides, the nuclei count was 107% in test [2] and 105% in test [3]. Besides, the fluorescence slope in test [4] is -0.592 (inactive). Also, the NADPH fluorescence slope in test [5] is -1.6e-05 (inactive). In addition, in test [6], the slope is 0.00671 (inactive).
Regarding `CCOC(=O)C(C(=O)OCC)C(C)C#CCN1CCCCC1` (centres undefined), the cell count in test [1] was found to be 325. The inhibition in test [1] is -1.3% (inactive); in test [3] it was -79.7% (inactive); in test [7] it was 16.5% (inactive); in test [8], 26.6% (inactive). Besides, in test [2], the inhibition of aggregation is -11.4% (inactive). Besides, the nuclei count came to 99.7% in test [2] and 113% in test [3]. Also, in test [4], the fluorescence slope was -0.322 (inactive). Further, the NADPH fluorescence slope in test [5] is -5.7e-05 (inactive). In addition, the slope in test [6] is 0.00551 (inactive).
Consider `CC(=O)c1cccc(S(=O)(=O)NCC(c2ccco2)N2CCCCC2)c1` (centres undefined), for which the cell count in test [1] stood at 707. In addition, the inhibition is -2% (inactive) in test [1], -140% (inactive) in test [3], 5.82% (inactive) in test [7] and 6.55% (inactive) in test [8]. Also, the inhibition of aggregation in test [2] is -10% (inactive). For the same compound, the nuclei count was 107% in test [2] and 145% in test [3]. Besides, the fluorescence slope in test [4] was -0.62 (inactive). Besides, the NADPH fluorescence slope in test [5] is -1.6e-05 (inactive). The slope in test [6] is 0.0049 (inactive).
`CCOc1cc(NC(=O)c2ccco2)c(OCC)cc1NC(=O)CCC(=O)NCc1cccnc1`: in test [1], the cell count worked out at 600. Further, the inhibition was 4.9% (inactive) in test [1], 16% (inactive) in test [3], 9.41% (inactive) in test [7] and 23.3% (inactive) in test [8]. Besides, the inhibition of aggregation in test [2] is 2.6% (inactive). Further, the results for the nuclei count in test [2] and in test [3] were 97.7% and 90.3%, respectively. Besides, in test [4], the fluorescence slope was -0.358 (inactive). The NADPH fluorescence slope in test [5] was 1.7e-05 (inactive). Besides, the slope in test [6] was 0.00315 (inactive).
